Out of some 350,000 compounds screened, about 6,000 (1.7%) were called active. About 5% were inconclusive and are not listed. The entries come from a sample that favours actives as a whole. Unmarked numbers belong to inactive results. Rule as the data show it: active = CPE inhibition above about 20% (passing the limit was not always enough); inconclusive = no clear call, values can overlap the other calls; tested in BHK-21 cells.

A short description of the assay: protection of cells from dengue 2 killing – plate reader, single concentration, primary screen (AID 651640).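 Also: 0% = median of neutral control wells and 100% = median of positive control wells.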 Conditions: DENV2-infected cells, cytopathic effect rescue, at 9.99 µM, stronger effect = higher value. On the technique in general: Damage to the host cells serves as the signal in cytopathic effect assays.
Consider `C[C@H]1CCCCO[C@H](CN(C)C(=O)NC2CCCCC2)[C@@H](C)CN([C@@H](C)CO)C(=O)c2cc(NC(=O)Nc3ccc4c(c3)OCO4)ccc2O1`, for which the CPE inhibition was 34.9% (active). In the case of `C[C@H](CO)N1C[C@H](C)[C@@H](CN(C)S(=O)(=O)c2cccs2)OCCCC[C@H](C)Oc2ccc(NS(=O)(=O)c3ccccc3)cc2C1=O`, the CPE inhibition is -5.76%. Regarding `C[C@H]1CN([C@@H](C)CO)C(=O)c2cccc(NC(=O)c3cnccn3)c2O[C@H]1CN(C)C(=O)Nc1ccccc1`, the CPE inhibition is 28.3% (active). Regarding `O=S(=O)(c1ccc(F)cc1)N1CC[C@@H]2[C@@H](CO)Nc3ccc(-c4ccccc4F)cc3[C@@H]21`, the CPE inhibition is 77.9% (active). For `O=C(CC1CC1)N1[C@@H]2CN(S(=O)(=O)c3ccccc3F)c3ccccc3[C@@H]2[C@@H]1CO` the value was 2.67%; for `C[C@H]1CN([C@@H](C)CO)C(=O)c2cc(Br)cnc2O[C@@H]1CN(C)S(=O)(=O)c1ccc(F)cc1`, -4.52%; for `CCC(=O)N1C[C@@H](C)[C@@H](OC)CN(C)C(=O)c2ccc(NC(=O)C3CCCCC3)cc2OC[C@@H]1C`, -0.243%. For `C[C@@H]1CN([C@H](C)CO)C(=O)c2cc(NC(=O)Nc3ccc(F)cc3)ccc2O[C@@H](C)CCCCO[C@@H]1CN(C)S(=O)(=O)c1cn(C)cn1` the value was 2.14%; for `C[C@H](CO)N1C[C@H](C)[C@H](CN(C)S(=O)(=O)c2cn(C)cn2)Oc2ccc(N(C)C)cc2C1=O`, 6.45%.

In the case of `C[C@@H]1CN([C@H](C)CO)C(=O)c2cc(NC(=O)Cc3ccccc3)ccc2O[C@@H]1CN(C)CC1CCCCC1`, the CPE inhibition was -0.335%. Regarding `COc1ccc(NC(=O)c2cn(-c3ccccc3)nc2SC)cc1`, the CPE inhibition was 30.9% (active). Then `O=C(C[C@@H]1CC[C@H]2[C@@H](COC[C@H](O)CN2S(=O)(=O)c2ccc(F)cc2)O1)N[C@H]1CCN(Cc2ccccc2)C1`, with 24.2% (active); and `CCC(=O)Nc1ccc2c(c1)OC[C@H](C)N(C(=O)c1ccncc1)C[C@H](C)[C@H](OC)CN(C)C2=O`, with -6.05%.

Consider `CNC[C@@H]1Oc2cc(C#CCC3CCCC3)ccc2S(=O)(=O)N([C@H](C)CO)C[C@H]1C`, for which the CPE inhibition is 18.9%. Then `Cc1ccc(S(=O)(=O)N[C@H]2CC[C@H](CC(=O)NCc3ccccc3F)O[C@@H]2CO)cc1`, with 23.7% (active); and `Cc1cc(C)cc(NC(=O)NC2CCN(CC(=O)Nc3cccc(Cl)c3C)CC2)c1`, with -4.01%; and `O=C(NCc1ccccc1)C1CCN(C(=O)Cc2ccccc2)CC1`, with -10.5%. For `O=C(/C=C/c1ccc2c(c1)OCCO2)c1ccc(O)cc1` the value was -0.309%. For `CCCNC(=O)N1C[C@@H](O)COC[C@@H]2O[C@@H](CC(=O)O)CC[C@H]21` the value was 5.1%. In the case of `CO[C@@H]1CN(C)C(=O)c2cc(NC(=O)Nc3cc(F)ccc3F)ccc2OC[C@H](C)N(C)C[C@@H]1C`, the CPE inhibition is -0.0135%.

Consider `C=C1C(=O)[C@]23C[C@H]1CCC2[C@@]1(C)C(C[C@@H]3O)[C@](C)(C(=O)O)CC[C@@H]1O` (stereo partly specified), for which the CPE inhibition was 74.8% (active).

For `COCC(=O)N1CC2(C1)[C@@H](c1ccc(-c3cccc(F)c3)cc1)[C@@H](CO)N2C(=O)COC`, the CPE inhibition was -4.52%. For `CCCNC(=O)N1[C@H](CO)[C@H](c2ccccc2)[C@H]1CNC(=O)C1CCCCC1` the value was -12%; for `Cc1ccccc1S(=O)(=O)N1[C@H](C#N)[C@H](c2ccccc2)[C@H]1CO`, 9.21%. Then `C[C@@H]1CN([C@@H](C)CO)C(=O)c2cccc(NS(=O)(=O)c3ccc(F)cc3)c2O[C@@H]1CN(C)Cc1ccc(C(=O)O)cc1`, with 49.4% (active); and `CCCC#Cc1ccc2c(c1)O[C@H](CN(C)C(=O)c1ccncc1)[C@H](C)CN([C@H](C)CO)S2(=O)=O`, with -4.65%; and `O=C(C1CCCC1)N1[C@@H](CO)[C@@H](c2ccccc2)C12CN(Cc1ccc(F)cc1)C2`, with -1.84%. For `C[C@@H]1CN([C@H](C)CO)S(=O)(=O)c2ccc(-c3ccc(C(=O)N(C)C)cc3)cc2O[C@@H]1CN(C)C(=O)Nc1ccccc1F` the value was 2.86%; for `COc1ccc(NC(=O)CSc2nc(N)c(-c3ccccc3)c(=O)[nH]2)cc1`, 15.2%; for `CC(=O)c1ccc(S(=O)(=O)NCC2CCN(C(=O)C(=O)c3cccs3)CC2)cc1`, -2.02%. Regarding `CC(C)NC(=O)N(C)C[C@H]1Oc2ccc(NS(C)(=O)=O)cc2CC(=O)N([C@@H](C)CO)C[C@H]1C`, the CPE inhibition was -8.84%. `COc1ccc2c3c([nH]c2c1)[C@H](CO)N(C(=O)NC1CCCC1)CC31CN(C(=O)Nc2cccc(F)c2)C1`: the CPE inhibition was 9.59%. In the case of `O=C(NCc1cc(C(F)(F)F)cc(C(F)(F)F)c1)C1CC(c2cccc(F)c2)=NO1` (stereo unspecified), the CPE inhibition was 23.7% (active). For `CCOc1ccc(C(=O)Nc2ccc(S(=O)(=O)Nc3cc(C)on3)cc2)cc1` the value was 1.57%; for `CCc1nc2c(OCc3cccc(OC)c3)cccn2c1N(C)C(=O)C(C)C`, 3.81%; for `C[C@H](CO)N1C[C@H](C)[C@H](CN(C)S(=O)(=O)c2ccccc2)Oc2c(NC(=O)Nc3ccccc3)cccc2C1=O`, -3.55%. Then `C[C@@H]1CN([C@@H](C)CO)C(=O)c2cc(NC(=O)Nc3ccc(C(F)(F)F)cc3)ccc2O[C@@H](C)CCCCO[C@@H]1CN(C)C(=O)Nc1cccc2ccccc12`, with -5.51%; and `CCOc1ccc(/C=C/C(=O)N(CC)CC(=O)NCc2cccs2)cc1OC`, with 67.5% (active); and `COc1ccc(C(=O)/C=C/c2cccnc2)c(OC)c1`, with -6.66%. Then `C[C@@H]1CN([C@H](C)CO)C(=O)c2cccc(NS(=O)(=O)c3ccccc3)c2O[C@@H]1CN(C)Cc1ccc(C(=O)O)cc1`, with -6.23%. With `CN(C)CC#Cc1ccc([C@H]2[C@H]3CN(C(=O)c4cccc(F)c4)CC(=O)N3[C@H]2CO)cc1`, the CPE inhibition was 0.131%. With `Cc1ccc(N2CC(C(=O)N3CCC4(CC3)CC(=O)c3ccccc3O4)CC2=O)cc1C` (stereo unspecified), the CPE inhibition was -6.93%. For `CC1(C)CN(CCc2ccccc2)C(=O)[C@H]1CC(=O)Nc1ccc(Br)cc1` the value was 0.989%; for `CO[C@H]1CN(C)C(=O)c2ccc(NC(=O)Nc3c(C)noc3C)cc2OC[C@@H](C)NC[C@H]1C`, 1.98%. For `Cc1ccc(S(=O)(=O)Nc2ccc3c(c2)C(=O)N([C@@H](C)CO)C[C@@H](C)[C@H](CN(C)Cc2ccncc2)O3)cc1` the value was 35.3% (active); for `C/C=C/c1ccc([C@H]2[C@@H](CO)N[C@@H]2CN(CC)C(=O)CN2CCOCC2)cc1`, -9.22%; for `CC(=O)N1CC2(C1)[C@H](c1ccccc1)[C@@H](CO)N2C(=O)Cc1ccccc1`, 4.56%. With `CO[C@@H]1CN(C)C(=O)c2ccc(NC(=O)c3ccc(F)cc3)cc2OC[C@H](C)N(C(=O)c2ccc(F)cc2)C[C@@H]1C`, the CPE inhibition was -1.44%.

Turning to `Cc1cc(C)n2c(Nc3c(C)cccc3C)c(CCc3ccccc3)nc2n1`, the CPE inhibition was 20.8% (active). On to `C[C@H]1CN([C@@H](C)CO)C(=O)c2cc(C3=CCCC3)cnc2O[C@@H]1CN(C)C(=O)c1ccccc1`, for which the CPE inhibition was -6.29%.

In the case of `C[C@@H]1CN([C@@H](C)CO)C(=O)Cc2cc(NC(=O)C3CCCCC3)ccc2O[C@@H]1CN(C)C(=O)Nc1ccc(C(F)(F)F)cc1`, the CPE inhibition is 2.75%.

These data come from PubChem BioAssay AID651640 (Broad Institute, 2012).
